Results as given in PubChem BioAssay.
Inconclusive results are not listed. Calls of active or inactive are those of the source. Unless noted, no stated cut-off is given here; in the data, active means inhibition above about 80%; inactive means the rest.

Key:
[1] = viability loss in pontine glioma line – cell-based, SU-DIPG-XVII, MIPE5.0, CellTiter-Glo, qHTS, dose response (AID 1347060; cut-off not given, nearly all actives have AC50 up to about 26 µM;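 further: cells exposed to compound for 48 hours before viability readout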); conditions: CellTiter-Glo ATP luminescence
[2] = viability loss in pontine glioma line – cell-based, SU-DIPG-XIII, MIPE5.0, CellTiter-Glo, qHTS, dose response (AID 1347064; cut-off not given, nearly all actives have AC50 up to about 23 µM;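 further: cells exposed to compound for 48 hours before the viability read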); conditions: CellTiter-Glo ATP luminescence
[3] = viability loss in pontine glioma line – cell-based, SU-DIPG-XXV, MIPE5.0, CellTiter-Glo, qHTS, dose response (AID 1347065; cut-off not given, nearly all actives have AC50 up to about 26 µM;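 further: cells exposed to compound for 48 hours before ATP readout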); conditions: CellTiter-Glo ATP luminescence
[4] = JHH-DIPG-1 glioma cell viability, MIPE5.0 library, CellTiter-Glo luminescence, qHTS (AID 1347067; cut-off not given, nearly all actives have AC50 up to about 26 µM;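 further: cells exposed to compound for 48 hours before readout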); conditions: JHH-DIPG-1 glioma viability, CellTiter-Glo ATP luminescence
[5] = growth inhibition of DIPG cells – cell-based, MIPE5.0 library, qHTS (AID 1347068; cut-off not given, nearly all actives have IC50 up to about 30 µM); conditions: SU-DIPG-XXV viability
[6] = growth inhibition, single agent or in combination, cell-based, chromothripsis tumors, cisplatin or BGB combos (AID 1671449); conditions: LFS_MB_P medulloblastoma cells;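 further: cells exposed for 96 hours; 0% = vehicle DMSO and 100% = killing by high DMSO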
[7] = growth inhibition, single agent and combos, cell-based, chromothripsis tumors, cisplatin or BGB combos (AID 1671450); conditions: HDN33 neuroblastoma cells, stronger effect = higher value;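 further: cells exposed to compound for four days; 0% = vehicle DMSO and 100% = cell killing by high DMSO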
[8] = growth inhibition, single agents and combos, ICB984, cell-based, cisplatin or BGB combos, synergistic combos for chromothripsis tumors (AID 1671451; call rule not given here;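 further: cells exposed for 96 hours before readout; 0% = vehicle DMSO and 100% = killing by high DMSO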); conditions: ICB984 medulloblastoma cells, drug combinations, stronger effect = higher value
[9] = growth inhibition, single agents and combos, LFS_MB_1R, cell-based, cisplatin or BGB combos, synergistic combos for chromothripsis tumors (AID 1671452); conditions: LFS_MB_1R medulloblastoma cells, stronger effect = higher value;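 further: cells exposed for 96 hours before readout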
[10] = growth inhibition, single agents and combos, HTB85, cell-based, BGB or cisplatin IC20 combos, synergistic combos for chromothripsis tumors (AID 1671453); conditions: HTB85 osteosarcoma cells, drug combinations, stronger effect = higher value;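 further: cells exposed for 96 hours before readout; 0% = vehicle DMSO and 100% = high DMSO killing control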
[11] = growth inhibition, single agents and combos, CRL2098, cell-based, BGB or cisplatin IC20 combos, synergistic combos for chromothripsis tumors (AID 1671454); conditions: CRL2098 osteosarcoma cells, drug combinations, stronger effect = higher value;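 further: cells exposed for 96 h before readout; 0% = vehicle DMSO and 100% = killing by high DMSO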
[12] = growth inhibition, single agents and combos, HD-MB03, cell-based, BGB or cisplatin IC20 combos, synergistic combos for chromothripsis tumors (AID 1671455; in the data active means inhibition above about 83%;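 further: 0% = vehicle DMSO and 100% = high DMSO as cytotoxic control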); conditions: HD-MB03 medulloblastoma cells, stronger effect = higher value
[13] = growth inhibition, single agents and combos, UWB1.289, cell-based, BGB or cisplatin combos, synergistic combos for chromothripsis tumors (AID 1671456); conditions: UWB1.289 ovarian carcinoma cells, stronger effect = higher value;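 further: cells exposed to compound for four days; 0% = vehicle DMSO and 100% = killing by high DMSO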
[14] = growth inhibition, MDA-MB-436, cell-based, BGB or cisplatin combos, synergistic combos for chromothripsis tumors (AID 1671458; call rule not given here;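 further: cells exposed for 96 hours; 0% = vehicle DMSO and 100% = killing by high DMSO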); conditions: MDA-MB-436 breast carcinoma growth inhibition, drug combinations, stronger effect = higher value
[15] = BT084 cell growth, single and combined drugs, ICGC_MB145, cisplatin and BGB IC40 combos (AID 1671461); conditions: BT084 medulloblastoma cells, drug combinations, stronger effect = higher value;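 further: cells exposed to drugs for 96 hours; 0% = vehicle DMSO and 100% = high DMSO full killing control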
[16] = RCMB18 cell growth, single agent and combined, cisplatin and BGB IC40 combos (AID 1671462); conditions: RCMB18 medulloblastoma cells, stronger effect = higher value;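 further: cells exposed to compound for four days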
[17] = CRL1545 cell growth, single agent and combined, cisplatin and BGB IC20 combos (AID 1671464); conditions: CRL1545 osteosarcoma cells, stronger effect = higher value;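 further: cells exposed to compound for 96 hours before readout; 0% = vehicle DMSO and 100% = high DMSO killing control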
[18] = measured here: combination with BGB IC40, at 0.05 µM
[19] = measured here: with BGB IC20 combination, at 0.5 µM
[20] = measured here: with cisplatin IC20 combination, at 0.5 µM
[21] = measured here: combination with cisplatin, at 0.5 µM

Compound: CC(=O)[C@]1(N)Cc2c(O)c3c(c(O)c2[C@@H](O[C@H]2C[C@H](O)[C@H](O)CO2)C1)C(=O)c1ccccc1C3=O
- AC50 [1]: 16.6 µM (active)
- AC50 [2]: 16.6 µM (active)
- AC50 [3]: 20.9 µM (active)
- AC50 [4]: 16.6 µM (active)
- outcome [5]: inactive
- inhibition ([6]; at 0.5 µM, stronger effect = higher value): -12.9% (inactive)
- inhibition ([6]; measured here: combination with BGB IC20, at 0.005 µM): -16.8%
- inhibition ([6]; measured here: combination with BGB IC40, at 0.005 µM): -30.9%
- inhibition [6, 18]: -51.9%
- inhibition ([6]; measured here: combination with cisplatin, at 0.5 µM, stronger effect = higher value): -19.4%
- inhibition ([6]; measured here: combination with cisplatin, at 5 µM, stronger effect = higher value): 104%
- inhibition ([7]; BGB combo, at 5 µM): 96.4%
- inhibition ([7]; at 0.5 µM): -0.33% (inactive)
- inhibition ([7]; cisplatin combo, at 5 µM): 97.3%
- inhibition [7, 19]: 0.353%
- inhibition [7, 20]: -4.83%
- inhibition ([7]; single agent, at 5 µM): 98.2%
- inhibition ([8]; BGB IC20 combo, at 0.005 µM): 2.76%
- inhibition ([8]; BGB IC40 combo, at 0.005 µM): -3.55%
- inhibition ([8]; BGB IC40 combo, at 0.05 µM): 86.2%
- inhibition ([8]; at 0.5 µM): -21.5% (inactive)
- inhibition ([8]; cisplatin combo, at 0.05 µM): 85.8%
- inhibition ([8]; cisplatin combo, at 0.5 µM): -10.1%
- inhibition ([8]; cisplatin combo, at 5 µM): -12.5%
- inhibition ([8]; measured here: 5 uM single agent, at 5 µM): -13.2%
- inhibition ([9]; at 0.5 µM): -7.63% (inactive)
- inhibition [9, 18]: -7.53%
- inhibition [9, 21]: -2.7%
- inhibition ([9]; measured here: combination with cisplatin, at 5 µM): 81.1%
- inhibition ([10]; at 0.5 µM): -1.28% (inactive)
- inhibition ([10]; measured here: with BGB IC20, at 0.5 µM): 3.02%
- inhibition ([10]; measured here: with BGB IC20, at 5 µM): 79.1%
- inhibition ([10]; measured here: with cisplatin IC20, at 0.5 µM): -5.97%
- inhibition ([10]; measured here: with cisplatin IC20, at 5 µM): 82.6%
- inhibition ([10]; single agent, at 5 µM): 81.3%
- inhibition ([11]; at 0.5 µM): -28.4% (inactive)
- inhibition ([11]; measured here: combination with BGB at IC20, at 0.5 µM): -13.2%
- inhibition ([11]; measured here: combination with cisplatin at IC20, at 0.5 µM): -55.8%
- inhibition ([12]; at 0.5 µM): -4.21% (inactive)
- inhibition ([12]; measured here: combo with BGB at IC20, at 0.5 µM): 5.01%
- inhibition ([12]; measured here: combo with cisplatin at IC20, at 0.5 µM): -12.8%
- inhibition ([13]; at 0.5 µM): 13.8% (inactive)
- inhibition ([13]; measured here: inhibition with BGB combination, at 0.05 µM): -13.2%
- inhibition ([13]; measured here: inhibition with cisplatin combination, at 0.05 µM): 8.23%
- inhibition ([14]; at 0.5 µM): -0.11% (inactive)
- inhibition ([14]; measured here: BGB combination, at 0.5 µM): -3.77%
- inhibition ([14]; measured here: BGB combination, at 5 µM): 73.9%
- inhibition ([14]; measured here: cisplatin combination, at 0.5 µM): -8.99%
- inhibition ([14]; measured here: cisplatin combination, at 5 µM): 84%
- inhibition ([15]; at 0.5 µM): 22.6% (inactive)
- inhibition ([15]; cisplatin combination, at 0.5 µM): -12.8%
- inhibition ([15]; cisplatin combination, at 5 µM): 84.4%
- inhibition ([15]; measured here: BGB IC40 combination 0.05 uM, at 0.05 µM): -38.7%
- inhibition ([15]; single agent, at 5 µM): 86.5%
- inhibition ([16]; at 0.5 µM): 9% (inactive)
- inhibition ([16]; cisplatin combo, at 5 µM): 89.6%
- inhibition ([16]; measured here: BGB IC40 combination, at 0.05 µM): -27.7%
- inhibition [16, 21]: 31.1%
- inhibition ([16]; single agent, at 5 µM): 89.9%
- inhibition ([17]; at 0.5 µM): 20% (inactive)
- inhibition [17, 19]: -1.69%
- inhibition [17, 20]: 29.7%
- inhibition ([17]; single agent, at 0.05 µM): 22.1%
- inhibition ([17]; single agent, at 5 µM): 90.1%
